This note sets out measurements from PubChem BioAssay (EPA / NIEHS).

“And” between values parts separate entries of the source, which are not always exact repeats. Identical values can stand only once. More than one record can exist for a structure, and the calls need not agree. The source made the active and inactive calls. The calls were made as follows: active = hit-call score of the fitted dose curve at least 0.9, where 1 is the maximum; inactive = score below 0.9.

Read-out in assay [1]: Interleukin 17F (IL17F), IL17F (gene 112744)
Kind of assay: BSK_BT_xIL17F: BioMAP Diversity Plus: BT Assay for Interleukin 17F (IL17F) Biomarker Activity (AID 2284243). The conditions noted are these: primary human B cells with PBMC. In short, it runs like this:
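Measures secreted IL-17F from a human B cell plus PBMC co-culture at 24 h post-dose by Luminex xMAP, with DMSO defining baseline activity.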

Read-out in assay [2]: Actin alpha 1 (ACTA1), ACTA1 (gene 58)
Kind of assay: BSK_MyoF_ACTA1: BioMAP Diversity Plus: MyoF Assay for Actin alpha 1 (ACTA1) Biomarker Activity (AID 2284244). The conditions noted are these: primary human lung fibroblasts. In short, it runs like this:
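Lung fibroblasts, human primary, 24 h compound exposure → a-SMA ELISA. Positive-direction fit vs DMSO control.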

Read-out in assay [3]: Interleukin 2 (IL2), IL2 (gene 3558)
Nature of the assay: BSK_BT_xIL2: BioMAP Diversity Plus: BT Assay for Interleukin 2 (IL2) Biomarker Activity (AID 2284245). The conditions noted are these: primary human B cells with PBMC. In short, it runs like this:
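B cell + PBMC co-culture (human primary), compound added, 24 h incubation; secreted IL-2 measured multiplexed on Luminex xMAP; gain-of-signal fit vs DMSO.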

Read-out in assay [4]: Collagen IV, COL4A1 (gene 1282)
Nature of the assay: BSK_MyoF_CollagenIV: BioMAP Diversity Plus: MyoF Assay for Collagen IV Biomarker Activity (AID 2284247). The settings on record: primary human lung fibroblasts. In short, it runs like this:
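Steps: dose human lung fibroblasts; culture 24 h; quantify Collagen IV by ELISA; fit increase versus DMSO control. Parallel SRB total-protein staining (0.1% SRB after 10% TCA fixation, 560 nm) tracks overt cytotoxicity.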

Read-out in assay [5]: Monokine induced gamma interferon (MIG), CXCL9 (gene 4283)
Nature of the assay: BSK_KF3CT_MIG: BioMAP Diversity Plus: KF3CT Assay for Monokine induced gamma interferon (MIG) Biomarker Activity (AID 2284248). The settings on record: primary human keratinocytes with fibroblasts. In short, it runs like this: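 The assay uses a co-culture of human keratinocytes and foreskin fibroblasts. Measurement occurs 24 hours after dosing, with MIG detected by ELISA and the DMSO control as baseline.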

Read-out in assay [6]: Vascular cell adhesion molecule 1 (VCAM1), VCAM1 (gene 7412)
Nature of the assay: BSK_BF4T_VCAM1: BioMAP Diversity Plus: BF4T Assay for Vascular cell adhesion molecule 1 (VCAM1) Biomarker Activity (AID 2284249). The settings on record: primary human bronchial epithelial cells with fibroblasts. In short, it runs like this: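 Human bronchial epithelial cell and dermal fibroblast co-culture exposed 24 h. VCAM-1 measured by ELISA; parallel SRB total-protein staining for cytotoxicity. Fitted in positive direction relative to DMSO.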

Read-out in assay [7]: Interferon-inducible T-cell alpha chemoattractant (ITAC), CXCL11 (gene 6373)
Kind of assay: BSK_hDFCGF_ITAC: BioMAP Diversity Plus: hDFCGF Assay for Interferon-inducible T-cell alpha chemoattractant (ITAC) Biomarker Activity (AID 2284251). The conditions noted are these: primary human foreskin fibroblasts. In short, it runs like this: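 Primary human foreskin fibroblasts (hDFCGF system) treated for 24 h; I-TAC quantified by ELISA. Gain-direction fitting versus DMSO; parallel SRB staining of total protein flagged overt cytotoxicity.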

Read-out in assay [8]: Plasminogen activator inhibitor-1 (PAI1), SERPINE1 (gene 5054)
Kind of assay: BSK_KF3CT_PAI1: BioMAP Diversity Plus: KF3CT Assay for Plasminogen activator inhibitor-1 (PAI1) Biomarker Activity (AID 2284252). The conditions noted are these: primary human keratinocytes with fibroblasts. In short, it runs like this:
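ELISA read-out of PAI-1 taken 24 h after chemical treatment of a human skin primary co-culture of keratinocytes and foreskin fibroblasts. Increases over DMSO-treated wells defined activity.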

Read-out in assay [9]: Interleukin-8 (IL8), CXCL8 (gene 3576)
Kind of assay: BSK_KF3CT_IL8: BioMAP Diversity Plus: KF3CT Assay for Interleukin-8 (IL8) Biomarker Activity (AID 2284254). The settings on record: primary human keratinocytes with fibroblasts. In short, it runs like this: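 ELISA detection of IL-8 from a human skin co-culture, keratinocytes with foreskin fibroblasts, at 24 h following chemical exposure, with gain of signal scored against DMSO controls.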

Read-out in assay [10]: Plasminogen activator inhibitor-1 (PAI1), SERPINE1 (gene 5054)
Nature of the assay: BSK_MyoF_PAI1: BioMAP Diversity Plus: MyoF Assay for Plasminogen activator inhibitor-1 (PAI1) Biomarker Activity (AID 2284256).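 As to outcome: PAI-1 protein level measured by ELISA in fibroblast cultures; PAI-1 read 24 h after compound addition.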 The settings on record: primary human lung fibroblasts. In short, it runs like this: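 Activity reflects increased PAI-1, determined by ELISA and compared with DMSO, in human lung fibroblasts treated for 24 h.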

Read-out in another assay: CD69, CD69 (gene 969)
Nature of the assay: BSK_IMphg_CD69: BioMAP Diversity Plus: IMphg Assay for CD69 Biomarker Activity (AID 2284257). The conditions noted are these: primary human endothelial cells with macrophages. In short, it runs like this: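 Human venular endothelial cells co-cultured with macrophages; CD69 quantified by ELISA 24 h after compound addition. Activity fitted in the positive direction relative to DMSO baseline; cytotoxicity tracked in parallel cultures via SRB total-protein staining.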

Read-out in assay [11]: Eotaxin 3, CCL26 (gene 10344)
Kind of assay: BSK_BF4T_Eotaxin3: BioMAP Diversity Plus: BF4T Assay for Eotaxin 3 Biomarker Activity (AID 2284258). The settings on record: primary human bronchial epithelial cells with fibroblasts. In short, it runs like this:
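Co-culture of human bronchial epithelial cells and dermal fibroblasts, exposed to chemicals for 24 h versus DMSO. Eotaxin-3 quantified by ELISA; cytotoxicity checked in parallel cultures by sulforhodamine B total-protein staining.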

Read-out in assay [12]: Monocyte Chemoattractant Protein-1 (MCP1), CCL2 (gene 6347)
Nature of the assay: BSK_BF4T_MCP1: BioMAP Diversity Plus: BF4T Assay for Monocyte Chemoattractant Protein-1 (MCP1) Biomarker Activity (AID 2284259). The settings on record: primary human bronchial epithelial cells with fibroblasts. In short, it runs like this:
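Co-culture of bronchial epithelial cells and dermal fibroblasts dosed with chemical; MCP-1 measured by ELISA 24 h later. Activity fitted in positive direction versus DMSO; cytotoxicity checked by SRB staining in parallel cultures.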

Read-out in assay [13]: Intercellular Adhesion Molecule 1 (ICAM1), ICAM1 (gene 3383)
Kind of assay: BSK_BF4T_ICAM1: BioMAP Diversity Plus: BF4T Assay for Intercellular Adhesion Molecule 1 (ICAM1) Biomarker Activity (AID 2284260). The settings on record: primary human bronchial epithelial cells with fibroblasts. In short, it runs like this: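 Co-culture of human bronchial epithelial cells and dermal fibroblasts exposed 24 h to chemical; cell-surface ICAM-1 quantified by ELISA. Parallel SRB total-protein staining assessed cytotoxicity; activity fitted relative to DMSO.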

Read-out in assay [14]: Interleukin-8 (IL8), CXCL8 (gene 3576)
Nature of the assay: BSK_MyoF_IL8: BioMAP Diversity Plus: MyoF Assay for Interleukin-8 (IL8) Biomarker Activity (AID 2284261). The conditions noted are these: primary human lung fibroblasts. In short, it runs like this: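 In this multiplexed primary-cell system, fibroblasts from human lung are treated with chemicals, and IL-8 is detected by ELISA at 24 h, with DMSO serving as the negative reference.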

Read-out in a further assay: CD90, THY1 (gene 7070)
Nature of the assay: BSK_BF4T_CD90: BioMAP Diversity Plus: BF4T Assay for CD90 Biomarker Activity (AID 2284262). The conditions noted are these: primary human bronchial epithelial cells with fibroblasts. In short, it runs like this:
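Co-culture of human bronchial epithelial cells and dermal fibroblasts, 24 h compound exposure. Cell-surface CD90 measured by ELISA relative to DMSO; parallel SRB total-protein staining for cytotoxicity.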

Read-out in assay [15]: Collagen I, COL1A1 (gene 1277)
Kind of assay: BSK_hDFCGF_CollagenI: BioMAP Diversity Plus: hDFCGF Assay for Collagen I Biomarker Activity (AID 2284250). The conditions noted are these: primary human foreskin fibroblasts. In short, it runs like this:
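Human skin primary fibroblasts dosed with test chemical, harvested at 24 h, Collagen I quantified by ELISA; parallel SRB staining (0.1% SRB after 10% TCA fixation, 560 nm) tracked cytotoxicity.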

For `OCC(O)CC(F)(F)C(F)(F)C(F)(F)C(F)(F)C(F)(F)C(F)(F)C(F)(F)C(F)(F)F` (stereo not drawn), the outcome in [1], in [2], in assay [3], in assay [4], in [5] and in assay [6] was inactive. Also, the outcome was “inactive” in assay [7]; “inactive” in assay [8]; “inactive” in [9]; “inactive” in assay [10]; “inactive” in the assay with CD69, CD69 (gene 969); “inactive” in assay [11]. Further, the outcome in [12] was “inactive”; in assay [13], “inactive”; in [14], “inactive”; with CD90, THY1 (gene 7070), “inactive”.
As to `O=C=NCc1cccc(CN=C=O)c1`, the result in assay [1], in [2], in [3], in assay [4], in assay [10] and in [14] was inactive.
Broadly, the AC50 is the midpoint of the concentration-response curve, whichever way the signal moves. Consider `Cc1cc(C)c(O)c(C(C)(C)C)c1`, for which the result in assay [1], in [3] and in assay [14] was inactive. The half-maximal activity concentration (AC50) in [2] was 29.8 µM (active); in [4] it was 32.4 µM (active); in assay [10] it was 36.4 µM (active).
As to `NC(=O)C(F)(F)C(F)(F)C(F)(F)C(F)(F)C(N)=O`, the outcome in assay [1], in [2], in assay [3], in assay [4], in assay [5] and in [6] was inactive. For the same compound, the outcome in assay [7] was “inactive”; in assay [8], “inactive”; in [9], “inactive”; in assay [10], “inactive”; with CD69, CD69 (gene 969) it was “inactive”; in assay [11], “inactive”. Moreover, the outcome in assay [12] is “inactive”; in assay [13] it was “inactive”; in [14], “inactive”; in the assay with CD90, THY1 (gene 7070), “inactive”.
Regarding `OCC(F)(F)C(F)(F)C(F)(F)C(F)(F)C(F)(F)C(F)(F)CO`, the outcome in assay [1], in assay [2], in assay [3], in [4], in assay [5] and in assay [6] was inactive. Further, the outcome in [7] was “inactive”; in assay [8], “inactive”; in assay [9], “inactive”; in assay [10], “inactive”; with CD69, CD69 (gene 969), “inactive”; in assay [11], “inactive”. The outcome in [12] is “inactive”; in assay [13], “inactive”; in assay [14], “inactive”; with CD90, THY1 (gene 7070) it was “inactive”.
As to `OCCCC(F)(F)C(F)(F)C(F)(F)C(F)(F)C(F)(F)C(F)(F)C(F)(F)C(F)(F)F`, the AC50 was 22.4 µM (active) and 19.1 µM (active) in [1]; 10.3 µM (active) and 10.6 µM (active) in assay [2]; 43.4 µM (active) and 46.9 µM (active) in assay [3]; 7.39 µM (active) in assay [4]; 14.8 µM (active) and 15.3 µM (active) in [5]; 13.9 µM (active) and 16.8 µM (active) in assay [6]. The AC50 was 7.67 µM (active) and 5.74 µM (active) in [7]; 12.7 µM (active) and 9.08 µM (active) in assay [8]; 17.1 µM (active) and 13.7 µM (active) in [9]; 16.5 µM (active) and 11.1 µM (active) in assay [10]; 40.1 µM (active) and 48.6 µM (active) in the assay with CD69, CD69 (gene 969); 24.7 µM (active) and 24.9 µM (active) in assay [11]. Besides, the AC50 in assay [12] was 21.6 µM (active) and 18 µM (active); in [13] it was 23.2 µM (active) and 34.2 µM (active); in assay [14] it was 11.9 µM (active) and 9.9 µM (active); in the assay with CD90, THY1 (gene 7070), 20.6 µM (active) and 19.2 µM (active). Moreover, the outcome in assay [4] and in assay [15] was inactive.
